# In the supplement of paper PMC6555819:
# How the values were obtained:
# Test in all cases: PBM binding z-score (relative to random genomic background probes); higher = stronger binding; sequences stand for … in GC…GCGATTGACAGCGTAGAATGAAGG
# [1] = tested on: FXR:RXRa (NR concentration 270 nM, RXRa partner concentration 90 nM)
# How it was run: (§1)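 Binding buffer was PBS pH 7.4 with 2% milk, 0.02% Triton X-100, 1 mM DTT, 0.2 mg/mL BSA and 0.4 mg/ml salmon testes DNA. In it, ligand-free nuclear receptor dimers were incubated 1 h on custom Agilent 4×180K protein-binding microarrays carrying double-stranded probes. Antibodies against each partner (one per run) detected binding, and z-scores were calculated against random background probes after regression normalization of scanned fluorescence.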
# [2] = tested on: LXRa:RXRa (NR concentration 270 nM, RXRa partner concentration 90 nM)
# How it was run: as §1
# [3] = tested on: LXRa homodimer (NR concentration 270 nM)
# How it was run: as §1
# [4] = tested on: LXRb:RXRa (NR concentration 270 nM, RXRa partner concentration 90 nM)
# How it was run: as §1
# [5] = tested on: LXRb homodimer (NR concentration 270 nM)
# How it was run: as §1
# [6] = tested on: PPARa:RXRa (NR concentration 270 nM, RXRa partner concentration 90 nM)
# How it was run: as §1
# [7] = tested on: PPARg:RXRa (NR concentration 180 nM, RXRa partner concentration 90 nM)
# How it was run: as §1
# [8] = tested on: PPARg:RXRa 270nM:90nM, anti-RXR (NR concentration 270 nM, RXRa partner concentration 90 nM)
# How it was run: as §1
# [9] = tested on: PPARg:RXRa 30nM:10nM, anti-RXR (NR concentration 30 nM, RXRa partner concentration 10 nM)
# How it was run: as §1
# [10] = tested on: PPARg:RXRa 90nM:30nM, anti-RXR (NR concentration 90 nM, RXRa partner concentration 30 nM)
# How it was run: as §1
# [11] = tested on: PPARg:RXRa DBDmut IVT, anti-RXR (DBD mutation: RXRa K156A/R161A, NR concentration 270 nM, RXRa partner concentration 90 nM)
# How it was run: as §1
# [12] = tested on: PPARg:RXRa IVT, anti-PPARg (NR concentration 270 nM, RXRa partner concentration 90 nM)
# How it was run: as §1
# [13] = tested on: PPARg DBDmut:RXRa IVT, anti-PPARg (DBD mutation: PPARg1 K132A/R137A, NR concentration 270 nM, RXRa partner concentration 90 nM)
# How it was run: as §1
# [14] = tested on: PPARg DBDmut IVT, anti-PPARg (DBD mutation: PPARg1 K132A/R137A, NR concentration 270 nM)
# How it was run: as §1
# [15] = tested on: PPARg homodimer (NR concentration 180 nM)
# How it was run: as §1
# [16] = tested on: PXR:RXRa (NR concentration 270 nM, RXRa partner concentration 90 nM)
# How it was run: as §1
# [17] = tested on: PXR homodimer (NR concentration 270 nM)
# How it was run: as §1
# [18] = tested on: RARa:RXR (NR concentration 270 nM, RXRa partner concentration 90 nM)
# How it was run: as §1
# [19] = tested on: RARa homodimer (NR concentration 270 nM)
# How it was run: as §1
# [20] = tested on: RARb:RXRa (NR concentration 270 nM, RXRa partner concentration 90 nM)
# How it was run: as §1
Sequence,PBM binding z-score [1],PBM binding z-score [2],PBM binding z-score [3],PBM binding z-score [4],PBM binding z-score [5],PBM binding z-score [6],PBM binding z-score [7],PBM binding z-score [8],PBM binding z-score [9],PBM binding z-score [10],PBM binding z-score [11],PBM binding z-score [12],PBM binding z-score [13],PBM binding z-score [14],PBM binding z-score [15],PBM binding z-score [16],PBM binding z-score [17],PBM binding z-score [18],PBM binding z-score [19],PBM binding z-score [20]
CCGAGTAGGTTATGGGTCATTCAGGCAACGGTGA,2.41,2.13,0.794,2.57,0.212,4.37,7.07,6.9,5.78,6.93,3.95,4.54,-0.0117,-0.483,1.77,2.17,0.442,3.06,1.09,2.3
GCTTGTTGGTCAGTAAAAGGTCACACACCGGTCG,3.14,4.29,4.58,4.04,1.25,4.42,3.2,4.25,2.37,4.03,1.37,3.04,0.573,0.581,3.31,4.71,1.12,5.45,1.86,4.32
AGAACGAGGACAATGAGTTGATAGCACGGGTGGC,-0.125,-0.562,-0.33,-0.706,-0.434,-0.365,1.06,-0.0649,-0.0875,-0.147,1.03,0.378,-0.192,-0.367,0.00958,0.277,1.99,-0.176,0.102,0.775
ACTAACGGGTCAACGAGGTTATAGCACGCGTATA,6.32,4.49,0.715,3.82,0.313,5.19,4.64,4.34,1.48,2.98,1.94,3.19,1.38,1.31,2.63,4.96,2.39,5.01,0.559,3.91
CCGACTGGGGCAAAGGGTACCATACTCAGTACGA,-0.124,-0.144,-0.41,0.194,-1.06,3.81,8.34,7.63,6.97,8.88,3.56,4.9,-0.131,-0.788,1.03,-0.113,-0.353,0.544,-0.388,1.11
GCAGACAGGTGAAACGTAGGTAACTCAGGGTGGC,-0.116,0.0027,-0.589,-0.409,-0.785,0.799,0.792,0.526,-0.444,-0.0243,1.69,0.679,-0.482,-0.518,-0.211,-0.374,-0.933,0.315,-0.166,0.76
ATATCTAGGTAAGACTCAGTTCAGTGAAGAACGC,0.211,0.372,0.425,0.221,0.484,1.35,1.55,1.27,0.124,0.928,5.77,4.56,2.06,1.25,0.747,0.999,1.25,0.287,1.13,0.401
ATCCCTAGGTAAAGATAGTTCAGTGAATGCAAAT,0.139,4.49,0.337,0.881,0.0793,0.459,0.486,-0.104,-0.14,-0.302,-0.0456,0.0928,0.379,0.507,0.544,1.12,0.666,0.665,1.04,0.863
CCAAGTTGGTCAAGGTCACACACGCTATAGGTAC,4.98,4.1,1.98,3.73,0.363,4.23,3.48,4.02,1.45,3.14,2.97,3.8,0.633,0.94,3.54,4.6,4.77,4.56,1.99,4.27
CCTGCTAGGTCAATAGTCAGCTAAAGCAGCTCGC,2.43,1.66,-0.401,0.931,0.148,2.28,2.33,2.95,0.219,1.9,3.97,3.08,-0.361,-0.649,0.586,0.324,-0.908,0.911,-1.08,3.45
CCTATTAGTTGACCATAAGGGCACCCGAAGCTCG,0.765,0.567,0.422,0.491,0.755,0.457,0.534,0.375,0.138,0.172,-0.198,0.504,0.132,0.825,1.88,0.521,0.781,0.981,1.56,1.2
TCTTGCAGATCAAGCAGGTTAAGAAAGCCTGAGT,-0.529,0.00259,-0.304,0.157,-0.667,0.293,-0.508,0.302,1.76,1.14,0.549,-0.312,-0.516,-0.801,-0.945,0.199,-0.285,0.324,-1.11,-0.136
TCATATAGGTAAACAGGTGCAAGTCCGTAAGTTA,0.886,1,0.433,1.02,-0.121,1.65,1.1,2.53,3.85,3.12,4.3,2.74,0.88,1.48,1.13,1.33,0.685,1.34,1.57,0.765
GCGACTGGGGCAAAGCAGGTTACCGTAAGGTTGG,-0.0896,0.23,-0.658,0.135,-1.45,1.51,0.866,1.45,-0.363,0.645,4.2,3.74,-0.21,-0.572,0.239,0.503,-0.648,1.73,-1.1,0.922
CGAACTAGGTCAATGACAGTGAATCTCCGCACGC,3.48,2.25,0.283,1.56,-0.147,4.35,6.92,5.8,2.99,5.2,7.95,7.88,1.44,0.0144,1.11,1.01,0.0387,1.71,0.201,3.68
